Assay outcomes: PubChem, Sanford-Burnham Center for Chemical Genomics
TIM10 inh: growth inhibitors of isogenic TIM10 control yeast, primary screen, counter-screen for tim10-1 yeast inhibitor project, luminescence, uHTS | S. cerevisiae TIM10 strain growth, BacTiter-Glo luminescence, 24 h | inhibition, % at 10 µM | actives 1.4% (n = 330,000) | AID 463195, 2010;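 active = inhibition of 40% or more at the single tested concentration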;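 also: wild-type TIM10 isogenic control strain grown at permissive 25 °C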
NALP1 inh: NALP1 inflammasome inhibitors in reconstituted yeast, colorimetric, S. cerevisiae, triplicate retest. S. cerevisiae NALP1/ASC/caspase-1 growth, X-gal OD620, 72 h. inhibition, % at 10 µM. actives 0.61% (n = 280,000); in the data active = inhibition mostly above about 24%, no sharp cut-off; inactive = mostly below about 32%
tim23-1 inh: growth inhibitors of tim23-1 mutant yeast, primary screen, luminescence, uHTS. inhibition, % at 20 µM. S. cerevisiae tim23-1 growth, BacTiter-Glo luminescence, 24 h. actives 1.3% (n = 330,000);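 active = growth inhibition of the mutant yeast at or above 50%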;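 also: temperature-sensitive mutant grown at 25 °C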
NALP3 yeast inh: NALP3 inflammasome inhibitors in reconstituted yeast, primary screen, luminescence, uHTS; Yeast reconstituted NLRP3/ASC/caspase-1, beta-gal luminescence, 24 h; inhibition, % at 10 µM; actives 0.39% (n = 330,000);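 active = inhibition of 50% or more; inactive = inhibition below 50%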
tim10-1 inh: growth inhibitors of tim10-1 mutant yeast, primary screen, luminescence, uHTS; S. cerevisiae tim10-1 ts strain growth, BacTiter-Glo, 24 h; inhibition, % at 20 µM; actives 2.2% (n = 330,000); AID 463190, 2010;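 active = inhibition of at least 40%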;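 also: mutant grown at 25 °C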
tim10-1 conf: growth inhibitors of tim10-1 mutant yeast, confirmation, single concentration, luminescence, S. cerevisiae; shares compounds with tim10-1 inh; S. cerevisiae tim10-1 ts strain growth, BacTiter-Glo, 24 h; inhibition, % at 20 µM; actives 56% (n = 7,400); AID 463213, 2010;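 active = inhibition of yeast growth at or above a set limit in either of two repeat tests at 20 µM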;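 also: tim10-1 mutant grown at permissive 25 °C to find synthetic lethal compounds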
Each line names hits and unclear results; the compound was inactive in the other large screens (follow-up assays come after a bar, where shown). An excerpt weighted towards active compounds, which were near 4% of everything screened.

CCC/C(O)=C1\C(=O)CCCC1=NCCc1c(C)[nH]c2ccc(C)cc12	none (no result: NALP1 inh)
O=C(O)c1ccc(C=C(c2nc3ccccc3s2)c2nc3ccccc3s2)cc1	tim10-1 inh 59 | tim10-1 conf 45
Cc1cc(Cl)ccc1OCCCC(=O)N1CCOCC1	tim10-1 inh 42.4 | tim10-1 conf inactive
COc1cc(SC)ccc1C(=O)Nc1cccc(S(=O)(=O)NC2=NCCCCC2)c1	none (no result: NALP1 inh)
O=C(c1ccc(O)cc1)c1ccc(Cl)cc1	none | tim10-1 conf inactive
Cc1cc(C)c(C)c(S(=O)(=O)N(C)CCc2ccccn2)c1C	none (no result: NALP1 inh)
COc1ccc(S(=O)(=O)N(C)C)cc1NC(=O)CCCSc1ccccc1	none
Cn1ncc2c(Nc3ccc(Br)cc3)nc(Nc3ccc(Br)cc3)nc21	tim10-1 inh 57 | tim10-1 conf 28
COc1cccc(COC(=O)CCNC(=O)c2ccc(Cl)cc2)c1OC	none (no result: NALP1 inh)
O=C(c1ccc(NC(=O)C(c2ccccc2)c2ccccc2)cc1)c1ccc(C(=O)O)c(C(=O)O)c1	none
CCN(CC)S(=O)(=O)c1cccc(NC(=O)c2ccc(SC)cc2OC)c1	tim10-1 inh 43 | tim10-1 conf 37
Cc1cccc(/C=N/n2c(COc3ccccc3)n[nH]c2=S)c1	tim10-1 inh 43 | tim10-1 conf 37
CCCCCCCCn1ccc(=N)cc1	none
CC1CCC2(CC1)SCC(=O)N2c1ccccc1 (stereo not given)	none
COc1ccccc1-c1nn2c(C(F)(F)F)nnc2s1	tim10-1 inh 45.3 | tim10-1 conf 33.6
Cc1ccc(N2C(=O)N3[C@H]4c5ccccc5OC[C@@H]4[C@@H](c4ccccc4)[C@@]3(C)C2=O)cc1	tim10-1 inh 49 | tim10-1 conf inactive
COC(=O)c1ccsc1NC(=O)CCS(=O)(=O)c1ccccc1	tim10-1 inh 41.5 | tim10-1 conf inactive
COc1ccc(C)cc1NC(=O)C1CCN(C(=O)c2ccc(C(C)(C)C)cc2)CC1	none
O=C(NCc1ccccc1)C(Cc1ccccc1)N1C(=O)C2C3CCC(C3)C2C1=O (stereo not given)	tim10-1 inh 40 | tim10-1 conf inactive
Cc1cc(C)c(CSc2ncc(-c3ccc([N+](=O)[O-])cc3)[nH]2)c(C)c1	tim10-1 inh 45 | tim10-1 conf 34
COc1ccc(/C=C/C(=O)c2nc3ccccc3n2CC(=O)c2ccc(OC)cc2)cc1	tim10-1 inh 41 | tim10-1 conf 37
NCCNc1ccc([N+](=O)[O-])c(NC2CC2)c1	none
Brc1ccc(N=Nc2ccc3ccccc3n2)cc1	tim10-1 inh 40 | tim10-1 conf inactive
O=C(CNc1cccc(C(F)(F)F)c1)N/N=C/C1CCCCC1	none
O=S(=O)(NCc1ccc(F)cc1)c1ccc2c(c1)OCCO2	tim10-1 inh 53 | tim10-1 conf 37
COc1ccc(CN2C(=O)C(CC(C)C)Nc3ncnc(N4CCN(c5ccccc5)CC4)c32)cc1 (stereo not given)	tim10-1 inh 43 (no result: NALP1 inh) | tim10-1 conf inactive
CCCCCCCCCCOC(=O)Cn1c(COc2ccccc2OC)[n+](C)c2ccccc21	NALP1 inh 37, tim10-1 inh 46 | tim10-1 conf 65
O=S(=O)(c1cnc[nH]1)N1CCN(C(c2ccc(F)cc2)c2ccc(F)cc2)CC1	none
COc1ccc(C(=O)Nc2cc3c(cc2N2CCCCC2)n(C)c(=O)n3C)cc1OC	tim10-1 inh 48 | tim10-1 conf inactive
COc1ccc(CC(=O)O/N=C(\N)Cc2ccc(OC)cc2)cc1	none
C[C@]12C=CC(=O)C=C1CC[C@@H]1[C@@H]2[C@@H](O)C[C@@]2(C)[C@H]1CC[C@]2(O)C(=O)COC(=O)CCC(=O)O	none
CCCC(O)(c1ccccc1)C(CN1CCOCC1)c1ccccc1 (stereo not given)	tim10-1 inh 41 | tim10-1 conf inactive
COc1ccccc1-n1cc(-c2ccccc2)c2c(=S)nc[nH]c21	tim10-1 inh 48 | tim10-1 conf inactive
O=C(CC1C(=O)NCCN1Cc1cccc(C(F)(F)F)c1)NC1CCCCCC1 (stereo not given)	none
